PubChem BioAssay AID1159580 (chemical genetic matrix, 2015)
Several values for one entry are separate records, joined by “and”; a condition that tells them apart may be missing. Equal values may be shown once. Among all 5,500 compounds or so, about 2,000 (36%) were called active. Another 18% or so got no clear call; they are omitted. No stated cut-off is given here; in the data, active means normalized growth mostly below about 0.91 (no sharp cut-off); inconclusive means no clear call, values can overlap the other calls; inactive means mostly above about 0.92. This is one part of the list.

Assay: chemical genetic growth profiling, strain panel (AID 1159580);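 further: tested at 20 µM; growth read once vehicle control cultures reached saturation at 30 °C; 1 = growth at the plate median or of vehicle wells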
Conditions: S. cerevisiae deletion strains, growth OD

Measured: normalized growth

C=C(C)[C@H]1CC=C(C(=O)O)CC1
0.98 (inactive) and 0.786 (active): locus YJL095W, strain BCK1, stronger effect = lower value
0.997 (inactive) and 0.788 (active): locus YHR030C, strain SLT2, stronger effect = lower value
inactive: locus YAL013W, strain DEP1, stronger effect = lower value 1.01 | locus YAL021C, strain ccr4, stronger effect = lower value 0.968 | locus YAL026C, strain drs2, stronger effect = lower value 0.958 | locus YAL030W, strain snc1, stronger effect = lower value 0.985 | locus YBL061C, strain skt5, stronger effect = lower value 0.986 | locus YBR009C, strain hhf1, stronger effect = lower value 0.939 | locus YBR023C, strain chs3, stronger effect = lower value 0.985 | locus YBR171W, strain sec66, stronger effect = lower value 0.961 | locus YBR229C, strain ROT2, stronger effect = lower value 1.01 | locus YBR231C, strain swc5, stronger effect = lower value 0.939 | locus YBR279W, strain paf1, stronger effect = lower value 0.972 | locus YCL011C, strain gbp2, stronger effect = lower value 0.973 | locus YCL016C, strain dcc1, stronger effect = lower value 0.979 | locus YCL029C, strain bik1, stronger effect = lower value 0.938 | locus YCL061C, strain MRC1, stronger effect = lower value 0.944 | locus YCL069W, strain vba3, stronger effect = lower value 0.984 | locus YCR088W, strain abp1, stronger effect = lower value 0.994 | locus YDL005C, strain med2, stronger effect = lower value 0.97 | locus YDL035C, strain GPR1, stronger effect = lower value 0.926 | locus YDL040C, strain nat1, stronger effect = lower value 0.995 | locus YDL074C, strain BRE1, stronger effect = lower value 0.945 | locus YDL101C, strain DUN1, stronger effect = lower value 0.976 | locus YDL134C, strain PPH21, stronger effect = lower value 0.944 | locus YDL192W, strain arf1, stronger effect = lower value 0.957 | locus YDR001C, strain nth1, stronger effect = lower value 0.986 | locus YDR069C, strain doa4, stronger effect = lower value 0.999 | locus YDR101C, strain arx1, stronger effect = lower value 0.926 | locus YDR137W, strain rgp1, stronger effect = lower value 1.04 | locus YDR159W, strain sac3, stronger effect = lower value 0.94 | locus YDR162C, strain NBP2, stronger effect = lower value 0.989 | locus YDR297W, strain sur2, stronger effect = lower value 0.971 | locus YDR318W, strain mcm21, stronger effect = lower value 0.938 | locus YDR334W, strain swr1, stronger effect = lower value 0.971 | locus YDR335W, strain msn5, stronger effect = lower value 0.975 | locus YDR388W, stronger effect = lower value 0.952 | locus YDR392W, strain spt3, stronger effect = lower value 0.934 | locus YDR502C, strain sam2, stronger effect = lower value 0.926 | locus YEL003W, strain gim4, stronger effect = lower value 0.943 | locus YEL037C, strain rad23, stronger effect = lower value 0.988 | locus YEL061C, strain CIN8 (second series), stronger effect = lower value 0.991 | locus YEL061C, strain CIN8, stronger effect = lower value 1 | locus YER015W, strain faa2, stronger effect = lower value 0.98 | locus YER016W, strain bim1, stronger effect = lower value 0.992 | locus YER110C, stronger effect = lower value 0.925 | locus YER111C, strain swi4, stronger effect = lower value 0.98 | locus YER155C, strain BEM2 (second series), stronger effect = lower value 1 | locus YER155C, strain BEM2, stronger effect = lower value 0.947 | locus YER167W, strain BCK2, stronger effect = lower value 0.978 | locus YFR010W, strain ubp6, stronger effect = lower value 0.978 | locus YGL086W, strain mad1, stronger effect = lower value 0.965 | locus YGL167C, strain pmr1, stronger effect = lower value 0.978 | locus YGL173C, strain kem1, stronger effect = lower value 0.949 | locus YGL227W, strain vid30, stronger effect = lower value 0.975 | locus YGL240W, strain doc1, stronger effect = lower value 0.956 | locus YGL248W, strain PDE1, stronger effect = lower value 0.97 | locus YGL253W, strain hxk2, stronger effect = lower value 0.944 | locus YGR135W, strain pre9, stronger effect = lower value 0.903 | locus YHR013C, strain ard1, stronger effect = lower value 0.993 | locus YHR027C, strain rpn1, stronger effect = lower value 0.96 | locus YHR079C, strain IRE1 (second series), stronger effect = lower value 0.941 | locus YHR094C, strain hxt1, stronger effect = lower value 0.955 | locus YHR129C, strain ARP1, stronger effect = lower value 0.984 | locus YHR142W, strain chs7, stronger effect = lower value 0.96 | locus YHR200W, strain rpn10, stronger effect = lower value 0.961 | locus YIL066C, strain RNR3, stronger effect = lower value 0.963 | locus YIL073C, strain SPO22, stronger effect = lower value 0.978 | locus YIR030C, strain dcg1, stronger effect = lower value 0.961 | locus YJL092W, strain hpr5, stronger effect = lower value 0.983 | locus YJL095W, strain BCK1 (second series), stronger effect = lower value 0.985 | locus YJL115W, strain asf1, stronger effect = lower value 0.983 | locus YJL129C, strain trk1, stronger effect = lower value 0.911 | locus YJL134W, strain LCB3, stronger effect = lower value 0.996 | locus YJL154C, strain vps35, stronger effect = lower value 0.99 | locus YJL164C, strain tpk1, stronger effect = lower value 0.97 | locus YJL166W, strain qcr8, stronger effect = lower value 0.981 | locus YJL168C, strain set2, stronger effect = lower value 0.968 | locus YJL187C, strain SWE1 (second series), stronger effect = lower value 0.955 | locus YJR043C, strain POL32, stronger effect = lower value 0.916 | locus YKL009W, strain mrt4, stronger effect = lower value 0.954
active: locus YBR021W, strain FUR4, stronger effect = lower value 0.82 | locus YDL185W, strain tfp1, stronger effect = lower value 0.871 | locus YDR195W, strain ref2 0.844 | locus YGL078C, strain dbp3, stronger effect = lower value 0.804 | locus YGR252W, strain gcn5, stronger effect = lower value 0.606 | locus YHR079C, strain IRE1, stronger effect = lower value 0.703 | locus YIL125W, strain kgd1, stronger effect = lower value 0.78 | locus YJR066W, strain TOR1, stronger effect = lower value 0.747
